Results taken from ChEMBL document CHEMBL1157539, “Thousands of chemical starting points for antimalarial lead identification” (Nature, 2010).

What was measured:
Assay type in all cases: functional
Plasmodium falciparum [1] = experiment: GSK_TCMDC: Inhibition of Plasmodium falciparum 3D7 in whole red blood cells, using parasite LDH activity as an index of growth. Test compounds present at 2uM
Plasmodium falciparum [2] = experiment: GSK_TCMDC: Inhibition of Plasmodium falciparum Dd2 in whole red blood cells, using parasite LDH activity as an index of growth. Test compounds present at 2uM
HepG2 = experiment: GSK_TCMDC: Percent inhibition of human HepG2 cell line. Test compounds present at 10uM.

| SMILES | Inhibition (Plasmodium falciparum [1]) | Inhibition (Plasmodium falciparum [2]) | Inhibition (HepG2) |
| --- | --- | --- | --- |
| Cc1cc2nc(N=C3NC4(c5ccccn5)NC(=Nc5nc6cc(C)c(C)cc6[nH]5)NC4(c4ccccn4)N3)[nH]c2cc1C.O=C(O)C(F)(F)F (centres undefined) | 87% | 62% | 3% |
| CC(=O)Nc1ccc(OCCN(Cc2ccccc2C(F)(F)F)c2ccc(C#N)c(C(F)(F)F)c2)cc1 | 100% | 81% | 8% |
| O=C(NCC1CCN(Cc2ccc3c(c2)OCCO3)C1)c1cc(-c2cccc(C(F)(F)F)c2)cs1.O=C(O)C(F)(F)F (centres undefined) | 100% | 1% | 31% |
| O=C(Nc1cccc(-c2ccc(CN3CCCC3)cc2)c1)c1cccc(Cl)c1.O=C(O)C(F)(F)F | 100% | 61% | 32% |
| Cl.NOCCCCOc1ccc(Br)cc1 | 99% | 0% | 0% |
| Cc1nc(N)nc(N)c1C#CC1CCCC1 | 96% | 2% | 68% |
| CN1CCC(C(=O)Nc2ccc(-c3ccc(-c4nc5ccccc5[nH]4)s3)cc2)CC1 | 99% | 22% | 30% |
| Cc1cc(C2CCN(CCCCNC(=O)c3ccc(-c4ccc(C(F)(F)F)cc4)cc3)CC2)c(C)cc1OCC(N)=O | 91% | 44% | 34% |
| COc1ccc(-c2ccc(NC(=O)c3ccc(Cl)cc3)cc2)cc1CN1CCC(O)CC1.O=C(O)C(F)(F)F | 89% | 15% | 20% |
| NC12CC3CC(CC(C3)C1)C2 [AMANTADINE] | 98% | 0% | 31% |
| CC(=O)Nc1nnc(SCc2c(C)cc(C(C)(C)C)cc2C)s1 | 98% | 91% | 3% |
| CCOc1ccc(-c2nonc2NC(=O)c2ccccc2)cc1OCC | 99% | 100% | 6% |
| COc1cc(NC(=O)c2cc([N+](=O)[O-])ccc2NC(=O)CNC2CCCCC2C)cc(OC)c1 (centres undefined) | 87% | 78% | 0% |
| Cc1cccc2nc(-c3ccc(-c4ccc(CN5CCN(C6CCN(C)CC6)CC5)cc4)cc3)[nH]c12.O=C(O)C(F)(F)F | 100% | 100% | 99% |
| CCOc1ccc(NC(=O)c2ccc(NCCCN3CC(C)CC(C)C3)c([N+](=O)[O-])c2)cc1 (centres undefined) | 100% | 60% | 3% |
| Clc1ccc(CNc2nc(NCCc3c[nH]cn3)nc(N3CCCC4CCCCC43)n2)cc1 (centres undefined) | 100% | 100% | 10% |
| CCN(CC)CCN(Cc1ccc(-c2ccc(C(F)(F)F)cc2)cc1)C(=O)Cn1c(CCc2cccc(F)c2F)c(C)c(=O)c2ccccc21.O=C(O)C(O)C(O)C(=O)O | 87% | 52% | 61% |
| Cc1nc(N)nc(N)c1-c1ccc(Br)cc1 | 98% | 1% | 46% |
| COc1ccc(NS(=O)(=O)c2ccccc2Br)cc1N1CCN(C)CC1.Cl | 94% | 3% | 2% |
| COc1ccc(-c2ccc(NC(=O)c3cccc(C#N)c3)cc2)cc1CN1CCNCC1.O=C(O)C(F)(F)F | 100% | 47% | 30% |
| COc1ccc(-c2csc3ncnc(Cl)c23)cc1 | 96% | 97% | 0% |

| SMILES | Inhibition (Plasmodium falciparum [1]) | Inhibition (Plasmodium falciparum [2]) | Inhibition (HepG2) |
| --- | --- | --- | --- |
| N#Cc1cccc(C(=O)Nc2cccc(-c3ccc(C(=O)Nc4cccnc4)cc3)c2)c1 | 89% | 10% | 39% |
| Cc1cc2c(cc1C(F)(F)F)N(C(=O)Nc1cc(C(=O)NCCN(C)C)cc(C(F)(F)F)c1)CC2 | 100% | 50% | 19% |
| Cc1cccc(CNc2nc(C)cc(N[C@@H](Cc3ccccc3)C(=O)NCCOc3ccccc3)n2)c1.O=C(O)C(F)(F)F | 93% | 54% | 28% |
| Cc1noc(C)c1-c1ccc2c(Nc3ccc(C(F)(F)F)cc3)c(C(N)=O)cnc2c1.Cl | 100% | 95% | 1% |
| Cc1ccc(C(=O)Nc2ccc(Nc3ccnc4cc(-c5nccs5)ccc34)cc2O)cc1.Cl | 100% | 100% | 100% |
| O=C(/C=C/c1ccc([N+](=O)[O-])cc1)N1CCC(NS(=O)(=O)c2cccc(C(F)(F)F)c2)CC1 | 94% | 8% | 0% |
| Cc1cc(C)c2c(c1)C(=NO)CCN2 | 94% | 2% | 2% |
| CN1CCC(N2CCN(Cc3cccc(-c4ccc(-c5nc6ccccc6[nH]5)cc4)c3)CC2)CC1.O=C(O)C(F)(F)F | 100% | 99% | 56% |
| CCCNc1nc(Nc2ccccc2C)nc2ccccc12 | 95% | 64% | 13% |
| CC(=O)Nc1ccc(Nc2ncc([N+](=O)[O-])c(Nc3ccccc3C(N)=O)n2)cc1.Cl | 98% | 97% | 42% |
| O=C(O)C(F)(F)F.O=C(c1ccccc1)N(Cc1ccccc1-c1ccc(CNCCc2ccccc2)cc1)C1CCN(Cc2ccccc2)CC1 | 95% | 69% | 95% |
| O=C(/C=C/c1ccc(Cl)c(Cl)c1)N1CCN(C(=O)Nc2cccc(C(F)(F)F)c2)CC1 | 99% | 100% | 53% |
| O=C(N[C@@H](Cc1ccccc1)C(=O)NC1CCCCCC1)c1ccc(O)c(-c2ccc(Cl)c(Cl)c2)c1 | 92% | 99% | 0% |
| Br.CCCOc1ccc(OCCCON2C(=N)N=C(N)NC2(C)C)cc1 | 96% | 94% | 59% |
| CCCCCOc1ccc(/N=C2\C=C(O)C(=O)c3ccccc32)cc1 | 99% | 96% | 10% |
| Cc1cc(O)c(CN(C)Cc2ccc3c(c2)OCO3)cc1C(C)C | 98% | 74% | 9% |
| CCOc1cc(Br)c(C(C)NC(=O)c2ccccc2)cc1OCC (centres undefined) | 92% | 10% | 0% |
| CC(=O)O.Cc1cc(F)ccc1[C@H]1CNCCN1C(=O)N(C)[C@@H](C)c1cc(C(F)(F)F)cc(C(F)(F)F)c1 | 100% | 99% | 20% |
| CN(C)CCN(C)Cc1ccc(-c2ccc3c(Nc4ccc(Oc5ccccc5)cc4)ccnc3c2)o1 | 100% | 100% | 5% |
| O=C(Nc1ccc(N2CCN(Cc3cccc(F)c3)CC2)cc1)c1cccs1.O=C(O)C(F)(F)F | 95% | 92% | 0% |
| Clc1ccc(Sc2cncnc2N2CCOCC2)cc1 | 95% | 0% | 66% |

| SMILES | Inhibition (Plasmodium falciparum [1]) | Inhibition (Plasmodium falciparum [2]) | Inhibition (HepG2) |
| --- | --- | --- | --- |
| CN1CCN(CC(=O)Nc2ccc(-c3ccc(-c4nc5cc(C(F)(F)F)ccc5[nH]4)s3)cc2)CC1 | 100% | 73% | 84% |
| Cc1[nH]c(C)c(-c2ccc(OCc3ccc(OC(F)(F)F)cc3)nc2)c(=O)c1Br | 98% | 97% | 10% |
| O=C(CNc1ccc(Cl)c(S(=O)(=O)N2CCCC2)c1)Nc1ccc(Br)cc1F | 99% | 97% | 18% |
| NC1=Nc2ccc(Cl)cc2C1(O)c1ccccc1 (centres undefined) | 100% | 51% | 0% |
| CCCNC(=O)Nc1cc2cc(-c3cccc(CN4CCCCC4)c3)ccc2n2c(C)nnc12 | 100% | 50% | 60% |
| Cl.NC(=O)c1cccc(Nc2nccc(Nc3ccc(Oc4cccc5ccccc45)cc3)n2)c1 | 94% | 22% | 0% |
| CCCN(Cc1nnc(-c2cccs2)o1)C(=O)CSc1nnnn1-c1ccc(C)c(C)c1 | 96% | 80% | 0% |
| O=C(O)C(F)(F)F.O=c1[nH]ccc2nc(N[C@@H]3CCNC3)nc(Nc3cccc(S(=O)(=O)N4CCOCC4)c3)c12 | 90% | 98% | 0% |
| Cl.Cl.N=C(N)Nc1ccc(Cc2ccc(NC(=N)N)cc2)cc1 | 93% | 94% | 35% |
| Br.CC1(C)NC(N)=NC(=N)N1OCCCc1cccc(C(F)(F)F)c1 | 95% | 95% | 62% |
| Clc1ccc(-c2cc(-c3csc(Nc4ccncc4)n3)on2)cc1 | 100% | 99% | 1% |
| OCCN1CCN(C(=S)NC2CCCCC2)CC1 | 93% | 0% | 49% |
| O=C(Nc1ccc(Cl)c(Cl)c1)N(Cc1ccccc1Br)C1CCNCC1 | 96% | 8% | 13% |
| COc1cccc2cc(C(=O)N[C@@H](CC(C)C)C(=O)N[C@H](C=NN(C)C(=O)OC(C)(C)C)Cc3ccccc3)oc12 | 99% | 89% | 5% |
| CC(=O)Nc1sc(C)c(C)c1CN1CCc2ccccc2C1 | 93% | 94% | 0% |
| CCOc1cc(Cl)c(C(C)NC(=O)c2ccccc2)cc1OCC (centres undefined) | 91% | 49% | 0% |
| Cc1cc(N[C@@H](CC(C)C)C(=O)NC2CCCC2)nc(NCC2CCCCC2)n1.O=C(O)C(F)(F)F | 100% | 88% | 8% |
| CCC(C)(C)n1c(C)cc2c3c(N)nc(N)nc3ccc21 | 97% | 85% | 69% |
| Cc1[nH]c(C)c(-c2ccc(CCc3ccc(N)cc3)cc2)c(=O)c1Cl | 97% | 97% | 2% |
| FC(F)(F)c1ccc2[nH]c(-c3cccc(-c4cccc(CNCCN5CCNCC5)c4)c3)nc2c1.O=C(O)C(F)(F)F | 92% | 18% | 29% |
| CCn1c(-c2nonc2N)nc2c(-c3cccc(Cl)c3)ncc(OCCCNCCc3c[nH]cn3)c21.O=C(O)C(F)(F)F | 100% | 98% | 16% |
